Measured values published in PubChem BioAssay (NCI).
The panel holds about 83,000 compounds, 20% with a hit somewhere; the sample as a whole holds those more often.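 In brief: 96-well plates, 48 h treatment, single concentration, percent growth endpoint.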 Activity calls are given as the source filed them. How the source made its calls: active means growth percent below 10; inactive means the rest.

How the values were obtained:
Assay in all cases: NCI-60 one-dose screen, 48 h (100 = growth as untreated, 0 = no growth, -100 = all killed)
Settings in all cases: 10 µM unless noted
SR leukemia = tested on: SR leukemia
RPMI-8226 leukemia = tested on: RPMI-8226 leukemia
OVCAR-8 ovarian = tested on: OVCAR-8 ovarian
OVCAR-5 ovarian = tested on: OVCAR-5 ovarian
OVCAR-4 ovarian = tested on: OVCAR-4 ovarian
SK-OV-3 ovarian = tested on: SK-OV-3 ovarian
IGROV1 ovarian = tested on: IGROV1 ovarian
OVCAR-3 ovarian = tested on: OVCAR-3 ovarian
HS 578T breast = tested on: HS 578T breast
NCI/ADR-RES ovarian = tested on: NCI/ADR-RES ovarian

Measured: growth

CCN1C(=O)N(CC)C2C1NN=c1s/c(=C\c3cccc([N+](=O)[O-])c3)c(=O)n12 (stereo not given)
active: OVCAR-8 ovarian 6.8% | OVCAR-3 ovarian 1.4% | NCI/ADR-RES ovarian 9.2%
inactive: SR leukemia 12.7% | RPMI-8226 leukemia 22.8% | OVCAR-5 ovarian 33% | OVCAR-4 ovarian 51.1% | SK-OV-3 ovarian 38.3% | IGROV1 ovarian 22.6% | HS 578T breast 17.6%

CN(CCn1sc(=O)n(Cc2ccccc2)c1=O)Cc1ccc2c(Cl)cc(Cl)c(O)c2n1
active: NCI/ADR-RES ovarian 6.83%
inactive: SR leukemia 39.2% | RPMI-8226 leukemia 45% | OVCAR-8 ovarian 32.7% | OVCAR-5 ovarian 61.4% | OVCAR-4 ovarian 59.3% | SK-OV-3 ovarian 65.4% | IGROV1 ovarian 37.3% | OVCAR-3 ovarian 18.9% | HS 578T breast 68.1%

Cc1ccc2c3c(c(=O)[nH]c2c1)C1(C(C#N)=C(N)O3)c2cc(Br)ccc2-c2ccc(Br)cc21
active: OVCAR-8 ovarian 0.183% | OVCAR-4 ovarian -50% | IGROV1 ovarian -13.2% | OVCAR-3 ovarian -40.1% | HS 578T breast -5.5%
inactive: SR leukemia 22.2% | RPMI-8226 leukemia 14.8% | OVCAR-5 ovarian 18.3% | SK-OV-3 ovarian 47.7% | NCI/ADR-RES ovarian 54.1%

O=C(Cn1c2c(c3ccccc31)CCCC2)Nc1ccc(-c2nc3ccccc3s2)cc1
inactive: SR leukemia 88.8% | RPMI-8226 leukemia 116% | OVCAR-8 ovarian 107% | OVCAR-5 ovarian 99.5% | OVCAR-4 ovarian 104% | SK-OV-3 ovarian 114% | IGROV1 ovarian 83.8% | OVCAR-3 ovarian 110% | HS 578T breast 112% | NCI/ADR-RES ovarian 109%

CCCCCCCCCCCCCCCC(N)c1ccccc1 (stereo not given)
active: SR leukemia -26.1% | RPMI-8226 leukemia -27.9% | OVCAR-8 ovarian -26.3% | OVCAR-4 ovarian -15.8% | IGROV1 ovarian -46.6% | OVCAR-3 ovarian -70.2% | NCI/ADR-RES ovarian -31.1%
inactive: OVCAR-5 ovarian 79.7% | SK-OV-3 ovarian 77.1% | HS 578T breast 60.6%

Cn1c(O)c(C=NCCN=Cc2c(O)n(C)c(=O)n(C)c2=O)c(=O)n(C)c1=O
inactive: RPMI-8226 leukemia 80.6% | OVCAR-8 ovarian 103% | OVCAR-5 ovarian 83.7% | OVCAR-4 ovarian 112% | SK-OV-3 ovarian 107% | IGROV1 ovarian 106% | OVCAR-3 ovarian 102% | HS 578T breast 112% | NCI/ADR-RES ovarian 104%
active: SR leukemia -21.9%

Cc1ccc(C2=Nc3c(N)ncnc3NC(c3ccc4c(c3)OCO4)C2)cc1 (stereo not given)
inactive: SR leukemia 15.8% | RPMI-8226 leukemia 40.1% | OVCAR-8 ovarian 81% | OVCAR-5 ovarian 74.6% | OVCAR-4 ovarian 87.6% | SK-OV-3 ovarian 78.3% | IGROV1 ovarian 32% | OVCAR-3 ovarian 37.8% | HS 578T breast 78% | NCI/ADR-RES ovarian 17.8%

CCCCCCNC(=O)Oc1ccc(/C(=C(/C)Cc2ccc(OC)cc2)c2ccc(OCCCN(C)C)cc2)cc1
active: SR leukemia -53.3% | RPMI-8226 leukemia -20.4%
inactive: OVCAR-8 ovarian 13.3% | OVCAR-5 ovarian 85.3% | OVCAR-4 ovarian 60.7% | SK-OV-3 ovarian 88.4% | IGROV1 ovarian 41.6% | OVCAR-3 ovarian 55.9% | HS 578T breast 52.9% | NCI/ADR-RES ovarian 67.5%

CCOC(=O)c1cc2c(=O)oc3ccccc3c2oc1=O
active: SR leukemia -26%
inactive: RPMI-8226 leukemia 84.7% | OVCAR-8 ovarian 102% | OVCAR-5 ovarian 100% | OVCAR-4 ovarian 96.4% | SK-OV-3 ovarian 102% | IGROV1 ovarian 103% | OVCAR-3 ovarian 112% | HS 578T breast 100% | NCI/ADR-RES ovarian 112%

CC(=O)N(N=Nc1ccccc1)c1cccc2ccccc12
inactive: SR leukemia 74.1% | RPMI-8226 leukemia 102% | OVCAR-8 ovarian 84.1% | OVCAR-5 ovarian 75.8% | OVCAR-4 ovarian 94.5% | SK-OV-3 ovarian 82.7% | IGROV1 ovarian 62.9% | OVCAR-3 ovarian 125% | HS 578T breast 101% | NCI/ADR-RES ovarian 78.5%

C#CCOc1ccc2ncnc(Nc3cccc(NC(=O)C=C)c3)c2c1
inactive: SR leukemia 17.1% | RPMI-8226 leukemia 80.2% | OVCAR-8 ovarian 45.8% | OVCAR-5 ovarian 89.6% | OVCAR-4 ovarian 76% | SK-OV-3 ovarian 60.6% | IGROV1 ovarian 33.8% | OVCAR-3 ovarian 60.6% | HS 578T breast 67.3% | NCI/ADR-RES ovarian 80.2%

Nc1nc(=S)c2ncn(C3OC(COP(=O)(O)O)C(O)C3O)c2[nH]1 (stereo not given)
active: SK-OV-3 ovarian 5.27% | OVCAR-3 ovarian 7.25%
inactive: SR leukemia 11.7% | RPMI-8226 leukemia 10.9% | OVCAR-8 ovarian 13.8% | OVCAR-5 ovarian 36.8% | OVCAR-4 ovarian 32.2% | IGROV1 ovarian 44.2% | HS 578T breast 67.5% | NCI/ADR-RES ovarian 20.9%

CC(=O)Cc1nsc(NC(=O)c2cc(-c3cc(Cl)cc(Cl)c3)oc2C)n1
inactive: SR leukemia 98.3% | RPMI-8226 leukemia 93.5% | OVCAR-8 ovarian 97.8% | OVCAR-5 ovarian 104% | OVCAR-4 ovarian 104% | SK-OV-3 ovarian 99.2% | IGROV1 ovarian 102% | OVCAR-3 ovarian 106% | HS 578T breast 102% | NCI/ADR-RES ovarian 103%

O=C(CSc1nc2sc3c(c2c(=O)n1-c1ccccc1)CCCCC3)N/N=C/c1ccc(F)cc1
active: OVCAR-8 ovarian -17.9% | OVCAR-4 ovarian -47.4% | OVCAR-3 ovarian -33.8% | HS 578T breast -13.9%
inactive: SR leukemia 11.3% | RPMI-8226 leukemia 66% | OVCAR-5 ovarian 41.8% | SK-OV-3 ovarian 73.4% | IGROV1 ovarian 62.1% | NCI/ADR-RES ovarian 22.9%

COc1ccc(-c2nc(SCC(C)C)nc(N/N=C\c3ccc(F)cc3)c2C#N)cc1
inactive: SR leukemia 46.7% | RPMI-8226 leukemia 98.2% | OVCAR-8 ovarian 96.3% | OVCAR-5 ovarian 95.6% | SK-OV-3 ovarian 112% | IGROV1 ovarian 80.5% | OVCAR-3 ovarian 70.5% | HS 578T breast 62.4% | NCI/ADR-RES ovarian 84.2%
active: OVCAR-4 ovarian 8.96%

C[C@]12CC[C@@H]3c4ccc(O)c([N+](=O)[O-])c4CC[C@H]3[C@@H]1CCC2=O
inactive: SR leukemia 115% | RPMI-8226 leukemia 90.5% | OVCAR-8 ovarian 112% | OVCAR-5 ovarian 92% | OVCAR-4 ovarian 81.1% | SK-OV-3 ovarian 123% | IGROV1 ovarian 80.6% | OVCAR-3 ovarian 104% | HS 578T breast 78% | NCI/ADR-RES ovarian 94.9%

CCn1cc(C(=O)N/N=C/c2cccs2)c(=O)c2cc(F)c(N3CCNC(C)C3)c(F)c21 (stereo not given)
active: SR leukemia -4.21% | RPMI-8226 leukemia -36.6%
inactive: OVCAR-8 ovarian 43.8% | OVCAR-5 ovarian 67.2% | OVCAR-4 ovarian 76.2% | SK-OV-3 ovarian 90.3% | IGROV1 ovarian 67% | OVCAR-3 ovarian 68.7% | HS 578T breast 86% | NCI/ADR-RES ovarian 67.9%

O=C(c1cc2ccccc2o1)c1nn(-c2ccccc2)/c(=N/N=Cc2cn(-c3ccccc3)nc2-c2cc3ccccc3oc2=O)s1
inactive: SR leukemia 72.7% | RPMI-8226 leukemia 90.9% | OVCAR-8 ovarian 97.5% | OVCAR-5 ovarian 105% | OVCAR-4 ovarian 93.3% | SK-OV-3 ovarian 127% | IGROV1 ovarian 99.1% | OVCAR-3 ovarian 100% | HS 578T breast 99.8% | NCI/ADR-RES ovarian 96.5%

O=C(Nn1c2c(sc1=NCc1ccccc1)C(=O)c1ccccc1C2=O)c1cc2ccc1CCc1ccc(cc1)CC2
inactive: SR leukemia 48.3% | RPMI-8226 leukemia 59% | OVCAR-8 ovarian 46.3% | OVCAR-5 ovarian 118% | OVCAR-4 ovarian 47.7% | SK-OV-3 ovarian 72.9% | IGROV1 ovarian 53% | OVCAR-3 ovarian 51.1% | HS 578T breast 72.2% | NCI/ADR-RES ovarian 64.3%

O=C(CCc1nnc(Cn2cnc3nc[nH]c3c2=O)o1)c1nc2ncccc2[nH]1
inactive: SR leukemia 100% | RPMI-8226 leukemia 99.6% | OVCAR-8 ovarian 100% | OVCAR-5 ovarian 100% | OVCAR-4 ovarian 99.4% | SK-OV-3 ovarian 107% | IGROV1 ovarian 102% | OVCAR-3 ovarian 104% | HS 578T breast 93.2% | NCI/ADR-RES ovarian 100%

CC(O)c1cnc(/C=C2\SC(=S)N(Cc3ccccc3)C2=O)s1 (stereo not given)
inactive: SR leukemia 32% | OVCAR-8 ovarian 52.1% | OVCAR-5 ovarian 90.1% | OVCAR-4 ovarian 101% | SK-OV-3 ovarian 95.7% | IGROV1 ovarian 94% | OVCAR-3 ovarian 53.2% | HS 578T breast 95.3% | NCI/ADR-RES ovarian 92.7%
active: RPMI-8226 leukemia 4.74%

CS(=O)(=O)Nc1cc(-c2ccc3ncnc(Nc4ccc5c(cnn5Cc5ccccn5)c4)c3c2)cnc1Cl
inactive: SR leukemia 58.3% | RPMI-8226 leukemia 68.8% | OVCAR-8 ovarian 90.3% | OVCAR-5 ovarian 68.5% | OVCAR-4 ovarian 91.5% | SK-OV-3 ovarian 89.7% | IGROV1 ovarian 38.1% | OVCAR-3 ovarian 44.1% | HS 578T breast 25.4% | NCI/ADR-RES ovarian 93.3%

COc1ccc(CC(C#N)c2cc3ccccc3[nH]2)cc1 (stereo not given)
inactive: SR leukemia 96.1% | RPMI-8226 leukemia 71.4% | OVCAR-8 ovarian 90.8% | OVCAR-5 ovarian 94.1% | OVCAR-4 ovarian 95.4% | SK-OV-3 ovarian 94.4% | IGROV1 ovarian 94.7% | OVCAR-3 ovarian 92% | HS 578T breast 90.8% | NCI/ADR-RES ovarian 92.8%

CCOC(=O)C(=Cc1cccc(Cl)c1)C(=O)OCC
active: SR leukemia 6.69% | RPMI-8226 leukemia -8.77% | OVCAR-8 ovarian -8.33% | IGROV1 ovarian 9.1% | NCI/ADR-RES ovarian 4.71%
inactive: OVCAR-5 ovarian 13.9% | OVCAR-4 ovarian 59.9% | SK-OV-3 ovarian 100% | OVCAR-3 ovarian 33.8% | HS 578T breast 68%

O=C(Nc1cccc([N+](=O)[O-])c1)c1cc2ccccc2cc1O
inactive: SR leukemia 48.6% | OVCAR-5 ovarian 10.8% | OVCAR-4 ovarian 15.6%
active: RPMI-8226 leukemia -55.3% | OVCAR-8 ovarian 9.47% | SK-OV-3 ovarian -82% | IGROV1 ovarian -2.54% | OVCAR-3 ovarian -9.94% | HS 578T breast 6.07% | NCI/ADR-RES ovarian -10.6%

O=C(c1ccc(-c2nc(CSc3nc4ccccc4s3)no2)cc1)N1CCSCC1
inactive: SR leukemia 43% | RPMI-8226 leukemia 47.2% | OVCAR-8 ovarian 43% | OVCAR-5 ovarian 117% | OVCAR-4 ovarian 69.5% | SK-OV-3 ovarian 72.6% | IGROV1 ovarian 77.6% | OVCAR-3 ovarian 78.8% | HS 578T breast 106% | NCI/ADR-RES ovarian 52.7%
